Screening data: PubChem BioAssay, Broad Institute
IDE exosite inh – exo-site inhibitors of human IDE, primary screen, biochemical, fluorescence anisotropy, probe displacement; Insulin-degrading enzyme (Homo sapiens), P14735; purified IDE, FL-6b probe fluorescence polarization; stronger effect = lower value; z-score at 20 µM; 17,000 tested, 6.3% active; AID 1259349, 2017;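 active = z-score of -3 or lower, meaning strong loss of probe binding signal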;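 note: His-tagged human IDE residues 42-1019 made in E. coli with 30 nM FL-6b probe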
An asterisk follows results filed as active. The sample as a whole holds a higher share of hits than the screen did.

SMILES	IDE exosite inh
O=C(Cc1ccccc1)N1CC(=O)N2[C@H](C1)[C@H](c1ccc(C#CCc3ccccc3)cc1)[C@@H]2CO	-3.6*
COc1ccc2c3c([nH]c2c1)[C@H](CO)N(Cc1ccc(Cl)cc1)CC31CN(S(C)(=O)=O)C1	-0.77
COc1cccc(CN2[C@@H]3CNC[C@H]2C3c2ccc(/C=C/c3ccccc3)cc2)c1 (stereo not given in full)	-0.84
O=C(C1CCOCC1)N1CC(=O)N2[C@@H](CO)[C@H](c3ccc(C#CC4CCCCC4)cc3)[C@@H]2C1	1.1
O=C(c1ccccc1F)N1CC(=O)N2[C@@H](CO)[C@H](c3ccc(-c4ccc(F)cc4)cc3)[C@@H]2C1	1.3
COc1ccccc1-c1ccc([C@H]2[C@@H](CO)N3CCCCN(Cc4ccncc4)C[C@H]23)cc1	-8.9*
O=C(C[C@@H]1C[C@H]2c3cc(NC(=O)C4CCC4)ccc3O[C@H]2[C@@H](CO)O1)NC1CCCC1	-0.75
O=C(Cc1ccccc1)N1CC(=O)N2[C@H](CO)[C@@H](c3ccc(C#CCc4ccccc4)cc3)[C@H]2C1	2.1
O=C(Nc1ccccc1F)N1CCCCN2[C@H](C1)[C@H](c1ccc(C#Cc3ccccc3)cc1)[C@@H]2CO	-2.1
COc1cccc(-c2ccc([C@@H]3[C@@H](CO)N4CCCCN(C(=O)NC(C)C)C[C@H]34)cc2)c1	-6.6*
COc1cccc(-c2ccc([C@H]3[C@H](CO)N4C(=O)CN(C(=O)c5cccnc5)C[C@@H]34)cc2)c1	-1.9
O=C(C1CCCCC1)N1CC(=O)N2[C@H](CO)[C@@H](c3ccc(C#CCc4ccccc4)cc3)[C@@H]2C1	-2.7
COc1ccccc1-c1ccc([C@H]2[C@H](CO)N3CCCCN(C(=O)c4ccncc4)C[C@@H]23)cc1	-2.5
CCC(=O)N1CC(=O)N2[C@H](C1)[C@H](c1ccc(C#CCc3ccccc3)cc1)[C@@H]2CO	0.49
COCC(=O)NC[C@H]1N[C@H](CO)[C@@H]1c1ccc(C2=CCCCC2)cc1	3.3
CCCNC(=O)N1[C@H](C#N)[C@@H](c2ccc(-c3cccc(OC)c3)cc2)[C@H]1CO	-1.3
OC[C@@H]1[C@H](c2ccc(-c3cccnc3)cc2)[C@@H]2CN(CC3CC3)CCCCN12	1.1
Cc1cccc(-c2ccc([C@H]3[C@H]4CN(S(=O)(=O)c5ccccc5F)CCCCN4[C@H]3CO)cc2)c1	-1.6
O=C(CN1CCOCC1)N1CCCCN2[C@H](C1)[C@@H](c1ccc(Br)cc1)[C@@H]2CO	1.1
COCC(=O)N1[C@@H](C#N)[C@@H](c2ccccc2C2=CCCCC2)[C@@H]1CO	0.26
COc1cccc(-c2ccccc2[C@@H]2[C@@H](C#N)N(C(=O)Cc3ccccc3)[C@H]2CO)c1	-1.1
N#C[C@H]1[C@H](c2ccc(-c3cccnc3)cc2)[C@@H](CO)N1C(=O)C1CCC1	-1.5
COc1ccc(NC(=O)N2CC(=O)N3[C@H](C2)[C@@H](c2ccc(Br)cc2)[C@@H]3CO)cc1	-0.63
O=C(CC1CC1)N1CC(=O)N2[C@@H](CO)[C@H](c3ccc(/C=C/c4ccccc4)cc3)[C@@H]2C1	-5*
CC(=O)N1[C@H](CO)[C@H](c2ccc(-c3cccnc3)cc2)[C@H]1CNC(=O)C1CC1	1
SMILES	IDE exosite inh
CCC(=O)N1CCCCN2[C@H](CO)[C@@H](c3ccc(-c4ccc(F)cc4)cc3)[C@H]2C1	1.4
Cc1cccc(-c2ccc([C@H]3[C@H]4CN(S(=O)(=O)c5ccccc5C)CCCCN4[C@H]3CO)cc2)c1	4.5
O=C(NC1CCCCC1)N1CC(=O)N2[C@H](CO)[C@H](c3ccc(/C=C/c4ccccc4)cc3)[C@H]2C1	-6.7*
O=C1NCCOCc2cnnn2CC[C@H]1Cc1ccc(F)cc1	0.65
CC(=O)N1CCCCN2[C@H](CO)[C@H](c3ccc(-c4ccc(C)cc4)cc3)[C@@H]2C1	0.45
Cc1cccc(-c2ccc([C@@H]3[C@H](CO)N4CCCCN(C(=O)NC(C)C)C[C@@H]34)cc2)c1	-11*
COCCN(C[C@H]1N[C@H](CO)[C@@H]1c1ccc(-c2ccc(F)cc2)cc1)C(C)=O	1.5
Cc1ccc(S(=O)(=O)Nc2ccc3c(c2)CC(=O)N([C@@H](C)CO)C[C@H](C)[C@H](CN(C)S(=O)(=O)c2ccccc2)O3)cc1	-0.088
Cc1noc(C)c1NC(=O)N[C@@H]1C=C[C@@H](CC(=O)Nc2ccc(-c3ccccc3)cc2)O[C@H]1CO	0.63
COCC(=O)N(C[C@H]1N[C@H](CO)[C@@H]1c1ccc(-c2cccnc2)cc1)C(C)C	0.053
COc1ccc2c3c([nH]c2c1)[C@@H](CO)N(Cc1ccccn1)CC31CCN(C(C)=O)CC1	-3.6*
CCCC#Cc1ccc([C@@H]2[C@@H](CO)N3CCCCN(S(C)(=O)=O)C[C@@H]23)cc1	3.7
Cc1ccccc1-c1ccc([C@H]2[C@@H](CO)N3CCCCN(C(=O)Nc4ccc(F)cc4)C[C@@H]23)cc1	-1.6
Cc1ccccc1-c1ccc([C@H]2[C@@H](CO)N3CCCCN(C(=O)Nc4cccc(F)c4)C[C@@H]23)cc1	-4.4*
Cn1cnc(S(=O)(=O)N2CCCCN3[C@H](CO)[C@@H](c4ccc(-c5ccccc5F)cc4)[C@@H]3C2)c1	-11*
Cc1ccccc1-c1ccc(C2[C@H]3CNC[C@@H]2N3C(=O)Nc2ccc(F)cc2)cc1 (stereo not given in full)	-0.67
OC[C@H]1[C@H](c2ccc(-c3cccnc3)cc2)[C@@H]2CN(CC3CC3)CCCCN12	1.8
CN(C)C(=O)c1ccc(-c2ccc([C@@H]3[C@@H](CO)N4CCCCN(Cc5ccncc5)C[C@H]34)cc2)cc1	1.1
O=C(c1ccccc1F)N1CC(=O)N2[C@H](C1)[C@H](c1ccc(C#Cc3ccccc3)cc1)[C@@H]2CO	-3.4*
CO[C@@H](CN(C)Cc1ccc2c(c1)OCO2)[C@@H](C)CN(C(=O)Nc1ccc(F)cc1)[C@@H](C)CO	1.1
CC(=O)NC[C@H]1[C@H](c2ccccc2)[C@H](CO)N1C(=O)Cc1ccncc1	0.27
CC(C)CC#Cc1ccc([C@H]2[C@@H](CO)N3C(=O)CN(C(=O)NC(C)C)C[C@H]23)cc1	3
CO[C@@H]1CN(C)C(=O)c2ccc(NC(=O)c3cc(C)on3)cc2OC[C@@H](C)NC[C@@H]1C	-1.3
COc1ccccc1-c1ccc([C@H]2[C@@H](CO)N3CCCCN(C(=O)CN4CCOCC4)C[C@@H]23)cc1	0.41
COc1ccccc1C#Cc1ccc([C@@H]2[C@H]3CN(C(=O)C4CCC4)CCCCN3[C@H]2CO)cc1	-6.8*
SMILES	IDE exosite inh
COc1ccccc1NC(=O)N1CCCCN2[C@H](CO)[C@H](c3ccc(-c4cccc(C)c4)cc3)[C@H]2C1	-1.5
Cc1cccc(-c2ccc([C@H]3[C@H](CO)N4CCCCN(Cc5cncnc5)C[C@@H]34)cc2)c1	-7.4*
C/C=C/c1ccc([C@H]2[C@@H](CO)N(C(C)=O)[C@@H]2CN(CCC)C(=O)C2CC2)cc1	1.4
COc1cccc(S(=O)(=O)N2CCCCN3[C@H](CO)[C@@H](c4ccc(-c5ccccc5)cc4)[C@H]3C2)c1	2.5
COc1ccc2c3c([nH]c2c1)[C@H](CO)N(C(C)=O)CC31CCN(C(=O)Nc2ccc(F)cc2F)CC1	0.53
C[C@H](CO)N1C[C@H](C)[C@H](CN(C)C(=O)NC2CCCCC2)OCCCC[C@H](C)Oc2ccc(N(C)C)cc2C1=O	0.36
O=C(c1cccc(F)c1)N1CC(=O)N2[C@H](CO)[C@@H](c3ccc(-c4ccccc4)cc3)[C@H]2C1	0.81
